The values below come from PubChem BioAssay.

Active and inactive are the calls of the source.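 How the source made its calls, unless noted: active means NADPH fluorescence slope more negative than the mean of all samples by about 3 SD, 99.7% confidence; inactive means the rest.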

A short description of test [1]: inhibitors of TNFa-induced NFkB p65 translocation, primary screen, imaging, HUVEC, MLSMR starter and 10KST1 sets (AID 438;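 active means inhibition above 20% together with a positive visual image hit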;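 further: compound added about 3h40 before a 20 min TNFalpha stimulation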;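 on inhibition: signal is the nuclear over cytoplasmic p65 intensity ratio per well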). Conditions: HUVEC TNFa-induced p65 nuclear translocation; cell count: measured here: nuclei count (cytotoxicity indicator), at 2.08 µM; inhibition: at 2 µM, stronger effect = higher value, 0% TNFa-plus-vehicle, 100% no-TNFa wells.
The nature of test [2]: inhibitors of mutant huntingtin aggregation, primary screen, imaging, exon1htt(103Q)mCFP cells, high-content imaging (AID 483;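 active means visual image review flags a hit and inhibition of aggregation exceeds 20%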;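 further: compound exposure lasted 3 days before fixation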;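 on nuclei count: percent of the per-plate median nuclei count of sample wells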). Conditions: exon1htt(103Q)mCFP cell line, aggregate imaging, at 2 µM; inhibition of aggregation: stronger effect = higher value; nuclei count: measured here: cell count, toxicity.
Test [3] is described as follows: inhibitors of E-selectin induction by TNFa, primary screen, imaging, HUVEC, immunofluorescence, MLSMR starter and 10KST1 sets (AID 487;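 active means visually confirmed hit in the image check and inhibition above 20%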;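 on inhibition: signal is fraction of cell area covered by stained E-selectin grains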;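 on nuclei count: 100% = median nuclei count of all wells on the same plate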). Conditions: HUVEC TNFalpha-induced E-selectin immunofluorescence imaging, at 2 µM; inhibition: stronger effect = higher value; nuclei count: measured here: cell number, toxicity.
Test [4] addresses Voltage-gated potassium channel subunit beta-2 (Rattus norvegicus) (UniProt P62483). The test is described as follows: KvBeta enzyme negative modulators, primary screen, biochemical, NADPH fluorescence (AID 622;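 active means fluorescence slope higher than the sample average by over 3 SD, cut at about -0.22 in these data, passing the limit was not always enough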;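 further: slope of raw intensity against log time taken from 70 to 1610 s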). Conditions: recombinant KvBeta, 4-cyanobenzaldehyde reduction, at 10 µM, stronger effect = higher value.
Test [5] shares this target. The test can be described thus: KvBeta positive modulators, primary screen, biochemical, NADPH fluorescence (AID 623).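 Further: fluorescence intensity change per second fitted from 20 to 320 s.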 Conditions: Recombinant KvBeta, NADPH fluorescence decrease slope, 10 min; at 10 µM; stronger effect = lower value.
The target in test [6] is Alpha-2C adrenergic receptor (Homo sapiens) (UniProt P18825). The test can be described thus: modulators of alpha2C/GIRK thallium flux, primary screen, cell-based, HEK293 alpha2C/GIRK1/2 (AID 624;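 active means fluorescence slope after compound addition differing from the mean of all screened samples at 99.7% confidence, in either direction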;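 further: slope of fluorescence ratio to pre-addition baseline per second over 15 to 24 s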). Conditions: thallium flux BTC fluorescence, at 10 µM, actives lie on both sides.
Chain of Alpha-2C adrenergic receptor (Homo sapiens) (P18825 whole entry, looked up): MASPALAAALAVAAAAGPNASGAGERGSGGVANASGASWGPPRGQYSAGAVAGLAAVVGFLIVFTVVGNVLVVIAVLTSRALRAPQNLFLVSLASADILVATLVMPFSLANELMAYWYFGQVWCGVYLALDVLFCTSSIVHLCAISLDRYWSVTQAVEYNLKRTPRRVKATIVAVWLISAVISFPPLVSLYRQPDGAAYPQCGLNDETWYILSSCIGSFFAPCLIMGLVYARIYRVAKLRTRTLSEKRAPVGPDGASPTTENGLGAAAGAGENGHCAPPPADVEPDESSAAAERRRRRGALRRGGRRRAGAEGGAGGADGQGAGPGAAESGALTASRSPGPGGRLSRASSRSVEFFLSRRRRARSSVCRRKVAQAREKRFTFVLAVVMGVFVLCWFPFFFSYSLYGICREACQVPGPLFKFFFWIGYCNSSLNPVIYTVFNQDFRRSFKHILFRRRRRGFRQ
Test [7] is described as follows: inhibitors of Sendai virus-induced IRF3 signaling, primary screen, TLR/RLR signaling modifier project, cell-based, Sendai virus stimulus, luciferase, 10K MLSCN set (AID 602276;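 active means inhibition at or above 50% at 10 µM; inactive means inhibition below 50%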;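 further: firefly luciferase from ISG56 promoter only with Renilla not read in this screen; 0% = Sendai virus plus DMSO and 100% = medium plus DMSO without virus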). Conditions: HEK293 RL24 IRF3 luciferase reporter, at 10 µM, stronger effect = higher value.
Test [8] can be described thus: inhibitors of poly I:C-induced TLR3 signaling, primary screen, cell-based, poly I:C stimulus, luciferase, 10K MLSCN set (AID 602277;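 active means inhibition of the reporter signal at or above 50%; inactive means inhibition below 50%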). Conditions: HEK293-TLR3 RL24 IRF3 luciferase reporter, at 10 µM, stronger effect = higher value.

Chain of Voltage-gated potassium channel subunit beta-2 (Rattus norvegicus) (P62483 whole entry, looked up): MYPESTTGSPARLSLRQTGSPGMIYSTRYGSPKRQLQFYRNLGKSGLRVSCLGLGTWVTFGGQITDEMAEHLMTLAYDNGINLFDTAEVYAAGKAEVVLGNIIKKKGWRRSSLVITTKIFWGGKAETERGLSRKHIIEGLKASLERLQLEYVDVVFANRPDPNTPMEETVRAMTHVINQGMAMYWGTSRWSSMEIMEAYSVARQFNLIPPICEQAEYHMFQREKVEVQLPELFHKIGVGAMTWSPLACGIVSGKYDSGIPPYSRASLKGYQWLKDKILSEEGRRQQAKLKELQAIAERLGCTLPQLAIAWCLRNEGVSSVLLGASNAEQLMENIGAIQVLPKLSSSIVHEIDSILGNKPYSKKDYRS

Take `COc1ccc(CNC(=O)c2nnn(Cc3ccc(OC)cc3)c2N)cc1`: in test [1], the cell count came to 649. The inhibition was 2.8% (inactive) in test [1], -6.7% (inactive) in test [3], 12.2% (inactive) in test [7] and 22.1% (inactive) in test [8]. The inhibition of aggregation in test [2] was -8.9% (inactive). In addition, the nuclei count was found to be 84.9% in test [2] and 92.2% in test [3]. The fluorescence slope in test [4] was -0.624 (inactive). Further, the NADPH fluorescence slope in test [5] is -2.4e-05 (inactive). In addition, the slope in test [6] was 0.00639 (inactive).

With `Cc1ccc(C)c(NC(=O)CSc2nnc(-c3ccccc3)o2)c1`, the cell count in test [1] worked out at 613. In addition, the inhibition is -6% (inactive) in test [1], -45.1% (inactive) in test [3], 10% (inactive) in test [7] and 29.3% (inactive) in test [8]. Moreover, the inhibition of aggregation in test [2] was 18.9% (inactive). Besides, the nuclei count is 89.2% in test [2] and 104% in test [3]. Further, in test [4], the fluorescence slope was -0.543 (inactive). Further, in test [5], the NADPH fluorescence slope was 8.3e-06 (inactive). Also, the slope in test [6] was 0.00712 (inactive).

`COC(=O)c1cccc(S(=O)(=O)N2CCC(C)CC2)c1`: in test [1], the cell count amounted to 326. Also, the inhibition is -10.3% (inactive) in test [1], -70.6% (inactive) in test [3], 0.114% (inactive) in test [7] and -2.56% (inactive) in test [8]. The inhibition of aggregation in test [2] was 11.2% (inactive). Further, the nuclei count in test [2] is 95.5%; in test [3], 93%. In addition, the fluorescence slope in test [4] is -0.547 (inactive). In addition, the NADPH fluorescence slope in test [5] is 5.2e-05 (inactive). In test [6], the slope was 0.00519 (inactive).

Consider `COc1ccccc1NC(=O)N(C1CCCC1)C1CCN(C(C)=O)CC1`, for which, in test [1], the cell count worked out at 830. Besides, the inhibition in test [1] was 18.5% (inactive); in test [3], -61.6% (inactive); in test [7], 12.4% (inactive); in test [8], 34.4% (inactive). For the same molecule, the inhibition of aggregation in test [2] was -7% (inactive). Moreover, the nuclei count was determined as 98% in test [2] and 123% in test [3]. Also, the fluorescence slope in test [4] is -0.582 (inactive). Moreover, in test [5], the NADPH fluorescence slope is -3.7e-05 (inactive). Further, the slope in test [6] is 0.00578 (inactive).

`COc1ccc(NC(=O)CC2Sc3ncnn3C2=O)cc1` (centres undefined): the cell count in test [1] amounted to 632. The inhibition in test [1] was -5% (inactive); in test [3], -65.3% (inactive); in test [7], 8.74% (inactive); in test [8], 16.8% (inactive). Moreover, the inhibition of aggregation in test [2] is -9.2% (inactive). Further, the nuclei count in test [2] amounted to 128%; in test [3] it was 126%. In addition, the fluorescence slope in test [4] was -0.567 (inactive). The NADPH fluorescence slope in test [5] was -4e-05 (inactive). Besides, the slope in test [6] is 0.0059 (inactive).

In the case of `OC(COc1ccccc1)CN1C2=NCCCN2c2ccccc21` (centres undefined), the cell count in test [1] was 295. Also, the inhibition was 1.6% (inactive) in test [1], 5.3% (inactive) in test [3], 20% (inactive) in test [7] and 30.6% (inactive) in test [8]. In addition, the inhibition of aggregation in test [2] is -3.1% (inactive). Besides, the figures for the nuclei count in test [2] and in test [3] were 81.2% and 79.2%, respectively. In addition, the fluorescence slope in test [4] was -0.608 (inactive). Besides, the NADPH fluorescence slope in test [5] is -4.2e-06 (inactive). The slope in test [6] is 0.00402 (inactive).

With `Cc1ccc2c(C)nc(Nc3nc(CSc4nnnn4-c4ccccc4)cc(=O)[nH]3)nc2c1`, the cell count in test [1] is 352. In addition, the inhibition is -3.8% (inactive) in test [1], -54.7% (inactive) in test [3], 8.72% (inactive) in test [7] and -4.56% (inactive) in test [8]. In test [2], the inhibition of aggregation was -22.3% (inactive). For the same molecule, the results for the nuclei count in test [2] and in test [3] were 100% and 101%, respectively. Moreover, in test [4], the fluorescence slope was -0.6 (inactive). Also, the NADPH fluorescence slope in test [5] is -3.4e-05 (inactive). Also, the slope in test [6] was 0.00691 (inactive).

`Cc1nnc(SCc2cn3ccsc3n2)n(N)c1=O`: the cell count in test [1] turned out to be 858. The inhibition is -10.7% (inactive) in test [1], -50.6% (inactive) in test [3], 17.8% (inactive) in test [7] and 31.6% (inactive) in test [8]. Besides, the inhibition of aggregation in test [2] was -21% (inactive). Also, the nuclei count amounted to 105% in test [2] and 121% in test [3]. Besides, in test [4], the fluorescence slope was -0.641 (inactive). Moreover, the NADPH fluorescence slope in test [5] is 1.9e-05 (inactive). The slope in test [6] was 0.00624 (inactive).

As for `COc1cc(C(=O)N2CCN(c3cc(Cl)ccc3Cl)CC2)cc(OC)c1OC`, the cell count in test [1] stood at 630. The inhibition was -6.1% (inactive) in test [1], -62.3% (inactive) in test [3], 12% (inactive) in test [7] and 78.9% (active) in test [8]. For the same molecule, in test [2], the inhibition of aggregation was 1% (inactive). For the same molecule, the nuclei count stood at 34.1% in test [2] and 98.9% in test [3]. Besides, the fluorescence slope in test [4] is -0.425 (inactive). Further, the NADPH fluorescence slope in test [5] was -7.3e-05 (inactive). For the same molecule, in test [6], the slope is 0.00499 (inactive).

On to `COc1ccc(S(=O)(=O)NCC(c2cccnc2)N2CCN(c3ccc(F)cc3)CC2)cc1C` (centres undefined), for which, in test [1], the cell count is 234. The inhibition is -19.1% (inactive) in test [1], 19.6% (inactive) in test [3], 13.6% (inactive) in test [7] and 27.2% (inactive) in test [8]. Further, in test [2], the inhibition of aggregation was -4.9% (inactive). For the same molecule, the nuclei count was 56.8% in test [2] and 87.7% in test [3]. The fluorescence slope in test [4] was -0.447 (inactive). In addition, the NADPH fluorescence slope in test [5] was 1.7e-05 (inactive). In test [6], the slope was 0.00574 (inactive).

Consider `COc1ccc(OCC(O)Cn2c(Br)nc3c2c(=O)[nH]c(=O)n3C)cc1` (centres undefined), for which, in test [1], the cell count amounted to 221. The inhibition is 2.4% (inactive) in test [1], -39.9% (inactive) in test [3], 35% (inactive) in test [7] and 27.6% (inactive) in test [8]. Also, the inhibition of aggregation in test [2] was 15.5% (inactive). Further, the nuclei count in test [2] came to 74.9%; in test [3], 155%. Also, the fluorescence slope in test [4] was -0.6 (inactive). Besides, in test [5], the NADPH fluorescence slope is -3.5e-05 (inactive). Moreover, in test [6], the slope was 0.00397 (inactive).

Turning to `CCOc1cc(CN2CCN(C(=O)c3ccco3)CC2)ccc1OC`, the cell count in test [1] worked out at 403. In addition, the inhibition in test [1] is -3% (inactive); in test [3], 44.9% (inactive); in test [7], 11.7% (inactive); in test [8], 21.2% (inactive). Besides, in test [2], the inhibition of aggregation is 8.5% (inactive). For the same molecule, the nuclei count was 88.9% in test [2] and 104% in test [3]. The fluorescence slope in test [4] was -0.33 (inactive). In addition, the NADPH fluorescence slope in test [5] is -1.5e-05 (inactive). The slope in test [6] is 0.00559 (inactive).

With `Cc1ccccc1OCCCN1C(=O)C(=O)c2cccc(C)c21`, the cell count in test [1] worked out at 833. The inhibition in test [1] was 3.7% (inactive); in test [3], -81.4% (inactive); in test [7], 5.45% (inactive); in test [8], -4.08% (inactive). For the same molecule, the inhibition of aggregation in test [2] was 5% (inactive). The nuclei count in test [2] turned out to be 108%; in test [3], 113%. For the same molecule, in test [4], the fluorescence slope is -0.575 (inactive). In test [5], the NADPH fluorescence slope is -5e-05 (inactive). For the same molecule, in test [6], the slope was 0.00604 (inactive).

Take `CC1=CC2=C(OC1N(C)C)c1cccc3cccc(c13)C2=O` (centres undefined): the cell count in test [1] worked out at 277. Moreover, the inhibition is 23.4% (active) in test [1], 46.7% (inactive) in test [3], 5.12% (inactive) in test [7] and -3.5% (inactive) in test [8]. The inhibition of aggregation in test [2] is 3.4% (inactive). Further, the nuclei count in test [2] worked out at 96.5%; in test [3] it was 100%. Besides, the fluorescence slope in test [4] was -0.493 (inactive). For the same molecule, the NADPH fluorescence slope in test [5] is 2e-06 (inactive). Besides, the slope in test [6] was 0.00351 (inactive).
